Test results as given in PubChem BioAssay (NCATS).
“And” between values parts separate entries of the source, which are not always exact repeats. Equal entries are not always repeated. Records with an inconclusive call do not appear. Where a call stands in place of a potency, no number is given. The source made the active and inactive calls. Unless noted, calls come from the whole dose curve; as a rule, active = well fitted curve in the direction sought with a large enough effect; inconclusive = small, poorly fitted or top-dose-only effect, or another doubt; inactive = no such curve, though single readings can be large; an effect the other way counts as inactive or inconclusive. *1 amine or outer side, *2 acyl side, *3 side chain or, on linkers, in order; H or OH if unused. Where a SMILES comes first, the peptide text is derived from it. [ ]: non-standard residue; d: D form. X7 = O=C([C@@H](CC(O)CCl)O[*:1])[*:2]; aIle = CC[C@@H](C)[C@H](N)C(=O)O; NMeV = CN[C@H](C(=O)O)C(C)C; NMeA = CN[C@@H](C)C(=O)O; βAla = NCCC(=O)O

Columns and labels:
[1] = test system: Zika virus NS2B-NS3 protease (unlinked complex); experiment: Primary screen GU Rhodamine qHTS for Zika virus inhibitors: Unlinked NS2B-NS3 protease assay (AID 1347159); note: nearly all actives have a fitted effect of over 60% in size
In short: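 In dose–response format, inhibition of unlinked protease (25 nM) was measured with 1.5 microM bis-peptide Rhodamine110 substrate. Aprotinin served as the intraplate control.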

[2] = Primary qHTS for inhibitors of nuclear receptor binding SET domain protein 2 (NSD2) in an RCH-ACV wild type WT cells (2C) (AID 1645877); note: nearly all actives have a fitted effect of over 70% in size; note: potency is the fitted concentration of half-maximal effect
[3] = molecular target: Glutathione peroxidase 1 (Homo sapiens) (UniProt P07203); experiment: Primary qHTS Assay for Inhibitors of Recombinant Selenoprotein Glutathione Peroxidase 1 (GPX1) (AID 1845191); note: nearly all actives have a fitted effect of over 65% in size
In short: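 GPX1 10 nM, GR 100 nM, GSH 1 mM, NADPH 0.5 mM, CHP 0.5 mM (final). 30-min cpd preincubation, RT. Ex340/Em450 read t=0, t=15 min.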

[4] = Primary fluorescence-based thiol-reactive (MSTI) qHTS assay for identification of artifact compounds. (AID 1845221);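 note: thiol-reactive compounds lower the probe fluorescence signal; nearly all actives have a fitted effect of over 65% in size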
In short: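 Probe: MSTI 4 uM, PBS pH 7.4, 2% DMSO. Incubation 1 h, RT, light-protected. Readout fluorescence 525/598 nm.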

CAOV3 = experiment: Primary qHTS to identify gynecologic anti-cancer compounds using libraries of approved drugs and bioactive compounds (AID 1345084); settings: Gynecologic cancer cell panel viability, ATPlite luminescence, 48 h; series mostly up to 57.5 µM; note: nearly all actives have a fitted effect of over 55% in size; note: potency is the fitted concentration of half-maximal effect
In short: (§1)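 Cell viability after 48 h drug treatment, ATPlite luminescence readout; five doses.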

JEG-3 = experiment: as above; settings: Gynecologic cancer cell panel viability, ATPlite luminescence, 48 h; series mostly up to 57.5 µM
In short: as §1

HeLa = experiment: as above; settings: Gynecologic cancer cell panel viability, ATPlite luminescence, 48 h; series mostly up to 57.5 µM
In short: as §1

SKOV3 = experiment: as above; settings: Gynecologic cancer cell panel viability, ATPlite luminescence, 48 h; series mostly up to 57.5 µM
In short: as §1

[5] = P-glycoprotein substrates identified in KB-3-1 adenocarcinoma cell line, qHTS therapeutic library screen (AID 1346986); note: nearly all actives have a fitted effect of over 60% in size;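 note: potency is the fitted concentration of half-maximal effect; potency is for cytotoxicity meaning loss of cell viability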
In short: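 Using luminescence to quantify ATP, parental and P-gp-overexpressing KB cells were compared after 72 h compound titration. KB-8-5-11 was also run with the P-gp inhibitor tariquidar.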

[6] = molecular target: Cytochrome P450 2D6 (Homo sapiens) (UniProt P10635); experiment: Cytochrome P450 family 2 subfamily D member 6 (CYP2D6) small molecule antagonists: luciferase biochemical (cell-free) qHTS assay (AID 1645840; active = well fitted curve in the direction sought with a large enough effect in the repeat runs; an effect the other way counts as inactive or inconclusive; note: nearly all actives have a fitted effect of over 55% in size; note: potency is the fitted concentration of half-maximal effect)
In short: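 P450-Glo CYP2D6 system: proluciferin substrate converted by enzyme to luciferin, read by luminescence proportional to activity. Enzyme-substrate mix with compound 10 min at room temperature, then NADPH regeneration 1 h before detection reagent.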

NIH3T3 = experiment: qHTS assay to identify novel small-molecules to repurpose for Merkel cell carcinoma treatment (AID 1296009); settings: MCC and control cell lines, CellTiter-Glo viability, 72 h; at 44.8 µM (top of the series) unless noted; note: nearly all actives have a fitted effect of over 60% in size
In short: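 Luminescence from CellTiter-Glo, read 10 min after addition at room temperature, reported viability following a 72 hr, 37 degree celsius treatment with NPC or MIPE compounds in titration; values normalized to plate controls.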

KB-3-1 = experiment: Cytotoxic Profiling of Annotated Libraries Using Quantitative High-Throughput Screening (AID 1296008); settings: Five cell lines viability, CellTiter-Glo ATP luminescence, 48-72 h; max response: stronger effect = lower value; note: nearly all actives have a fitted effect of over 60% in size; note: potency is the fitted concentration of half-maximal effect
In short: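 Compounds were pin-transferred onto cells and incubated 48 or 72 hr at 37 degree Celsius, 95% humidity. CellTiter-Glo was added, plates sat 10 min at room temperature, then ATP-coupled luminescence was imaged as the viability read-out.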

[7] = Cytotoxicity counterscreen for inhibitors of SARS-CoV-2 cell entry (AID 1645845; calls by dose curve; note: nearly all actives have a fitted effect of over 50% in size; note: potency is the fitted concentration of half-maximal effect)
In short: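 After a 15 min room-temperature ATPLite 1step step, luminescence reflected ATP remaining in HEK293-ACE2 cells exposed to compound for 1 h plus 48 h at 37 C, with percent activity set by cell and no-cell controls.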

[8] = qHTS drug screen for cell cycle checkpoint inhibitors in PARPi-resistant BRCA-mutant ovarian cancer cell lines. (AID 1963452; calls by dose curve); settings: PEO1/OlaR viability, CellTiter-Glo luminescence, 96 h, stronger effect = lower value
In short: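 PEO1, PEO4 and PEO1/OlaR ovarian cancer cells, 600 per well, exposed 96 h at 37C to a dilution series. Viability read by CellTiter-Glo luminescence, normalized to DMSO and empty wells; activity summarized as Z-AUC.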

[9] = molecular target: Catechol O-methyltransferase (Homo sapiens) (UniProt P21964); experiment: Confirmatory Screen for Target Class Profiling of Small Molecule Inhibitors of Methyltransferases (AID 1745852); settings: MTase-Glo luminescence, SAH detection, recombinant enzyme; measured here: COMT max response; stronger effect = lower value
[10] = molecular target: Guanidinoacetate N-methyltransferase (Homo sapiens) (UniProt Q14353); experiment: as above; settings: activity change, negative = inhibition: at 57.3 µM (top of the series) unless noted
[11] = molecular target: Nicotinamide N-methyltransferase (Homo sapiens) (UniProt P40261); experiment: as above; settings: MTase-Glo luminescence, SAH detection, recombinant enzyme; measured here: NNMT max response; stronger effect = lower value
[12] = molecular target: Phenylethanolamine N-methyltransferase (Homo sapiens) (UniProt P11086); experiment: as above; settings: MTase-Glo luminescence, SAH detection, recombinant enzyme; measured here: PNMT max response; stronger effect = lower value
[13] = measured here: PEO1 parental Z-AUC

Glutathione peroxidase 1 (Homo sapiens), sequence (P07203 whole entry, looked up): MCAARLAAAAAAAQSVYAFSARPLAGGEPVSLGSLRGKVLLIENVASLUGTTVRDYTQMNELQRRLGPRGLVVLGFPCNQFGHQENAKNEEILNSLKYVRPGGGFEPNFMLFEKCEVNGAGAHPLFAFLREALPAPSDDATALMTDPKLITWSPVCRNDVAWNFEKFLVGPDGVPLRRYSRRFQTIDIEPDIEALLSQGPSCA
Cytochrome P450 2D6 (Homo sapiens), sequence (P10635 whole entry, looked up): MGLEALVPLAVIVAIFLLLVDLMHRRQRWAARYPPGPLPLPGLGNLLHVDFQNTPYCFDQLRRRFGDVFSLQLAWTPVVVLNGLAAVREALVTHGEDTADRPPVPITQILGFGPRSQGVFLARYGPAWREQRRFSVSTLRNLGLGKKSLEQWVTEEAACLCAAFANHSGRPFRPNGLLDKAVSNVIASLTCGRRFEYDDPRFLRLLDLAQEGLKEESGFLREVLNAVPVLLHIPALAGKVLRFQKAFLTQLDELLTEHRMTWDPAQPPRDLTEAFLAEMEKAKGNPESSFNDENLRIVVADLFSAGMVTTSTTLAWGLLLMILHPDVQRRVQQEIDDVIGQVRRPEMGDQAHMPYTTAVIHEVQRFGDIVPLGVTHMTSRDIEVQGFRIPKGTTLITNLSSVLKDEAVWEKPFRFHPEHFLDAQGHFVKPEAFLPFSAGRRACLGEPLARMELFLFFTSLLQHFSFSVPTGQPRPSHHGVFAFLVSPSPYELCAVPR
Catechol O-methyltransferase (Homo sapiens), sequence (P21964 whole entry, looked up): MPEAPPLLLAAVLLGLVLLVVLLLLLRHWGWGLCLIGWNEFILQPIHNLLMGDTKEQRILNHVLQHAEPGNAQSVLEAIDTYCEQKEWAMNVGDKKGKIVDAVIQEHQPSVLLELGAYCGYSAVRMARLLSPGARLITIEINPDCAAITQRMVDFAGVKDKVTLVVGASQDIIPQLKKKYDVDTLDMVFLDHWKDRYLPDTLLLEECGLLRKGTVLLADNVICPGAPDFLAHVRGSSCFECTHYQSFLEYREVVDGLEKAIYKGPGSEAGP
Phenylethanolamine N-methyltransferase (Homo sapiens), sequence (P11086 whole entry, looked up): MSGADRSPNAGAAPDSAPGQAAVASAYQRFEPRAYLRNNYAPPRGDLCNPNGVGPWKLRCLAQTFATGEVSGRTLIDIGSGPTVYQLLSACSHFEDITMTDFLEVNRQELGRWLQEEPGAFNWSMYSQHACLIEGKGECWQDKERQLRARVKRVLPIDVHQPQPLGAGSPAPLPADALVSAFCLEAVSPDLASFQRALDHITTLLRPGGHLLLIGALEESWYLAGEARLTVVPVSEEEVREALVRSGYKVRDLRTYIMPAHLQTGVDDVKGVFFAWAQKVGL
Nicotinamide N-methyltransferase (Homo sapiens), sequence (P40261 whole entry, looked up): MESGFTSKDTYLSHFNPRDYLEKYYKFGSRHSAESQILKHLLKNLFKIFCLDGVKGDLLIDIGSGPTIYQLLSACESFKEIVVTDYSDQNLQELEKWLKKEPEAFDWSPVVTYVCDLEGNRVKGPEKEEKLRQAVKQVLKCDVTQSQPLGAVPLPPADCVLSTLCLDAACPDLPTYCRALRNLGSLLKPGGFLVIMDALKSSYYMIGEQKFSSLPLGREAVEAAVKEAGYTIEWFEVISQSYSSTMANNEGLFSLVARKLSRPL

SMILES: CC[C@@H](C)[C@@H]1NC(=O)[C@@H]2CCCN2C(=O)[C@@H](CC(O)CCl)OC(=O)CCNC(=O)[C@H](C)N(C)C(=O)[C@H](C(C)C)N(C)C1=O (some centres undefined) (cyclo([NMeA][βAla][X7]P[aIle][NMeV]))
- Potency [1]: inactive
- Potency [2]: 483 nM (active)
- Potency [3]: inactive
- Potency [4]: inactive
- Potency (CAOV3): 3160 nM (active)
- Potency (JEG-3): inactive

SMILES: CCC1=CC2CN3CCc4c([nH]c5ccccc45)[C@@](C(=O)OC)(C2)[C@@H]13
- Potency [1]: inactive
- Potency [3]: inactive
- Potency (CAOV3): inactive
- Potency (HeLa): inactive
- Potency (JEG-3): inactive

SMILES: CO[C@@H]1C[C@H](O[C@H]2CC[C@@]3(C)C(CCC4C3CC[C@]3(C)[C@@H](C5=CC(=O)OC5)[C@@H](OC(C)=O)CC43O)C2)O[C@H](C)[C@@H]1O[C@H]1O[C@H](CO[C@@H]2O[C@H](CO)[C@@H](O)[C@H](O)[C@H]2O)[C@@H](O)[C@H](O)[C@H]1O (some centres undefined)
- Potency [1]: inactive
- Potency [2]: 774 nM (active)
- Potency [3]: inactive
- activity change, negative = thiol reactive [4]: 43.8% [at 11.5 µM] (inactive)
- Potency (CAOV3): 2240 nM (active)
- Potency (HeLa): 1580 nM (active)
- Potency (SKOV3): 2000 nM (active)

SMILES: C[C@]12CC[C@H]3[C@@H](CCC4=C/C(=N/OCC(=O)O)CC[C@@]43C)[C@@H]1CC[C@@H]2O
- Potency [5]: inactive
- Potency [2]: inactive
- Potency [3]: inactive
- Potency [4]: inactive
- Potency (CAOV3): inactive
- Potency (HeLa): inactive
- Potency (JEG-3): inactive
- Potency (SKOV3): inactive

SMILES: CN1C[C@@H]2CN(c3ccc(-c4ccccc4)nn3)C[C@@H]2C1
- Potency [6]: inactive
- Potency [2]: inactive
- outcome (NIH3T3): inactive
- Potency (CAOV3): inactive
- Potency (HeLa): inactive
- Potency (JEG-3): inactive
- Potency (SKOV3): inactive

SMILES: CC(=O)OC[C@]12C[C@H](O)C(C)=C[C@H]1O[C@@H]1[C@H](O)[C@@H](OC(C)=O)[C@@]2(C)[C@]12CO2
- Potency [1]: inactive
- Potency [4]: inactive
- Potency (JEG-3): 224 nM (active)

SMILES: C=C1[C@@H](C)C2[C@H](Cc3ccccc3)NC(=O)[C@@]23C(/C=C/C[C@H](C)C[C@@](C)(O)/C=C/[C@@H]3OC(C)=O)[C@@H]1O (some centres undefined)
- Potency [2]: 205 nM (active)
- Potency (CAOV3): inactive

SMILES: CC[C@@]1(O)C(=O)OCc2c1cc1n(c2=O)Cc2cc3c(OC)cccc3nc2-1
- Potency [1]: inactive
- Potency [2]: 10.1 nM (active)
- Potency [3]: inactive
- Potency [4]: inactive
- Potency (KB-3-1): 1280 nM (active)
- Potency (SKOV3): 447 nM (active)

SMILES: Cc1sc2c(c1C)C(c1ccc(Cl)cc1)=N[C@@H](CC(N)=O)c1nnc(C)n1-2
- Potency [1]: inactive
- Potency [6]: inactive
- Potency [7]: inactive
- Potency [2]: 51.5 nM (active) and 148 nM (active)
- Potency [3]: inactive
- Z-AUC [8]: -0.829 (inactive) and -0.822 (inactive)
- Z-AUC [8, 13]: -0.858 and -0.588
- Z-AUC ([8]; measured here: PEO4 Z-AUC): -1.13 and -0.593
- Potency (JEG-3): inactive
- Potency (SKOV3): 891 nM (active)

SMILES: Cc1ccccc1CN1CCC(N2CCC(n3c(=O)[nH]c4ccccc43)CC2)CC1
- Potency [1]: inactive
- Potency [6]: 12000 nM (active)
- Potency [2]: inactive
- Potency [3]: inactive
- Potency [4]: inactive
- outcome (NIH3T3): inactive
- Potency (JEG-3): inactive

SMILES: CN[C@@H]1C[C@H]2O[C@@](C)([C@@H]1OC)n1c3ccccc3c3c4c(c5c6ccccc6n2c5c31)C(=O)NC4
- Potency [2]: 59 nM (active)
- Potency [4]: inactive
- Z-AUC [8]: -2.43 (inactive)
- Z-AUC [8, 13]: -2.26
- Z-AUC ([8]; measured here: PEO4 Z-AUC): -2.16
- Potency (KB-3-1): 130 nM (active)
- Potency (SKOV3): 316 nM (active)

SMILES: O=C(CC1NCCC[C@H]1O)Cn1cnc2cc(Br)c(Cl)cc2c1=O (some centres undefined)
- Potency [6]: inactive
- Potency [3]: inactive

SMILES: CCCCN1[C@@H]2CC[C@H]1CC(OC(c1ccc(F)cc1)c1ccc(F)cc1)C2 (some centres undefined)
- Potency [1]: inactive
- Potency [6]: 169 nM (active)
- Potency [2]: 9160 nM (active)
- activity [9]: 0.354%
- activity change, negative = inhibition [10]: 0%
- activity [11]: -14%
- activity [12]: 3.98%
- Potency [3]: inactive
- Potency [4]: inactive
- Potency (HeLa): inactive
- Potency (JEG-3): inactive

SMILES: C[C@@H]1CN(Cc2ccc(F)cc2)CCN1C(=O)COc1ccc(Cl)cc1NC(N)=O
- Potency [1]: inactive
- Potency [7]: 2510 nM (active)
- Potency [3]: inactive
- Potency [4]: inactive
- Z-AUC [8]: -0.0879 (inactive)
- Z-AUC [8, 13]: -1.28
- Z-AUC ([8]; measured here: PEO4 Z-AUC): 0.406
- Potency (HeLa): inactive
- Potency (JEG-3): inactive
- Potency (SKOV3): 3160 nM (active)

SMILES: C[C@H]1C/C=C/[C@H]2[C@@H]3O[C@]3(C)[C@@H](C)[C@H]3[C@H](Cc4ccccc4)NC(=O)[C@]32OC(=O)O/C=C/[C@@](C)(O)C1=O
- Potency [1]: inactive
- Potency [2]: 502 nM (active)
- Potency [3]: inactive
- Potency (KB-3-1): 563 nM (active)
- Potency (SKOV3): 2000 nM (active)

SMILES: C[C@H]1CCC/C=C/C2C[C@H](O)C[C@H]2[C@H](O)/C=C/C(=O)O1 (some centres undefined)
- Potency [5]: 146 nM (active)
- Potency [1]: inactive
- Potency [7]: inactive
- Z-AUC [8]: -0.883 (inactive)
- Z-AUC [8, 13]: -1.19
- Z-AUC ([8]; measured here: PEO4 Z-AUC): -1.2
- Potency (CAOV3): 316 nM (active)
- Potency (HeLa): 355 nM (active)
- Potency (JEG-3): 891 nM (active)

SMILES: C[C@@]1(CO)[C@H](O)CC[C@@]2(C)[C@H]1CC[C@H]1C[C@@H]3C[C@@]12CC[C@]3(O)CO
- Potency [4]: inactive
- Potency (CAOV3): inactive
- Potency (HeLa): inactive
- Potency (JEG-3): inactive

SMILES: CC(=O)O[C@H]1CN2CCC1CC2
- Potency [5]: inactive
- Potency [2]: inactive
- Potency [3]: inactive
- Potency [4]: inactive
- Potency (CAOV3): inactive
- Potency (HeLa): inactive
- Potency (JEG-3): inactive
- Potency (SKOV3): inactive

SMILES: C=C1C[C@]2(O)[C@@]3(C)CCC(=O)C(C)(C)C3=C(O)C(=O)[C@@]2(C)[C@@H]2C(=O)O[C@@](C)(C(=O)OC)C(=O)[C@@]12C
- Potency [2]: inactive
- Potency [3]: inactive
- max response (KB-3-1): 1.74% (inactive)
- Potency (CAOV3): inactive
- Potency (HeLa): inactive
- Potency (JEG-3): inactive
- Potency (SKOV3): inactive
